The list is not random: actives were taken first. Their share in the collection is about 22%.
Measles CPE = compounds protecting cells from measles virus cytopathic effect, primary screen, measles RdRp inhibitor project, single point, MLSMR library, absorbance; Measles virus-infected cells, CPE protection; protection (pct of control), % at 4 µM; hit rate 1.5% among 140,000; in the data active means protection mostly above about 24%, no sharp cut-off; inactive means mostly below about 26%
CYP2C9 inhib = blockers of cytochrome P450 2C9 activity – biochemical, luminescence, ADME assay, primary screen; P11712; CYP2C9 Supersomes, luciferin-H conversion; inhibition, % at 5 µM; hit rate 20% among 96,000; AID 777, 2007;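 active means blocking of liver enzyme CYP2C9 beyond about 50% at 5 µM, limit read from the data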
Target sequence (P11712 whole entry, looked up): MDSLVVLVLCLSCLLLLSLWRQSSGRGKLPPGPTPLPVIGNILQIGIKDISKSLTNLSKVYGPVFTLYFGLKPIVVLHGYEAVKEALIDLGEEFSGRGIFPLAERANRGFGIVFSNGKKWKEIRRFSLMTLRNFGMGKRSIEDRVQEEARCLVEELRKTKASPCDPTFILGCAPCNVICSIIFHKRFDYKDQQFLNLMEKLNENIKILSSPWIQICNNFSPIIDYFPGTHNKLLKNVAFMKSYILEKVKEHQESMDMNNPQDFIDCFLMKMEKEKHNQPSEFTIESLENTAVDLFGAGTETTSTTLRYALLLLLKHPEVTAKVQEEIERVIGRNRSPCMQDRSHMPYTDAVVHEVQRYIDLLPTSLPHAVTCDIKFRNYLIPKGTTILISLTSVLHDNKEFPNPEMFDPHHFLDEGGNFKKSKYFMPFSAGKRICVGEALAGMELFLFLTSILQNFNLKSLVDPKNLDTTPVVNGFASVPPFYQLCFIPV
CYP2C9 activ = human CYP2C9 activators, primary screen, biochemical, luminescence; Cytochrome P450 2C9 (Homo sapiens), P11712; recombinant CYP2C9, luciferin-H conversion; active compounds read high; factor 1 = untreated enzyme, 0 = blocked; activation factor at 5 µM; hit rate 1.4% among 96,000; AID 1024, 2008;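 active means activation factor of 2 or more for CYP2C9 at a 5 µM dose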;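 further: 0 = sulfaphenazole-blocked wells and 1 = vehicle-only wells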
CYP2C19 inh = blockers of cytochrome P450 2C19 activity – biochemical, luminescence, ADME assay, primary screen; P33261; CYP2C19 Supersomes, luciferin-H EGE luminescence, 30 min; inhibition, % at 5 µM; hit rate 21% among 96,000; AID 778, 2007;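 active means CYP2C19 inhibition above a set limit at 5 µM in the primary screen, cut at about 50% in these data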;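 further: plate controls were negative control wells for no effect and 2.5 mM tranylcypromine positive control for full effect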
CYP2C19 activ = human CYP2C19 activators, primary screen, biochemical, luminescence | 96,000 tested, under 10 active | recombinant CYP2C19, luciferin-H EGE luminescence; active compounds read high; 0 = fully inhibited enzyme, 1 = untreated enzyme | Cytochrome P450 2C19 (Homo sapiens), P33261 | activation factor at 5 µM | AID 1025, 2008;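 active means activation factor of at least 2 at 5 µM in the primary screen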;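 further: 0 = wells with 2.5 mM tranylcypromine and 1 = vehicle-only wells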
An asterisk follows results filed as active.

What do the screens show for `C=CCN(CC=C)C(=O)c1ccccc1NC(=O)c1ccccc1C`?
Measles CPE: 5; CYP2C9 inhib: 8; CYP2C9 activ: 0.9; CYP2C19 inh: 51*; CYP2C19 activ: 0.5

How did O=C(N/N=C/c1cccnc1)c1ccc([N+](=O)[O-])cc1Cl do in these assays?
Measles CPE: 9; CYP2C9 inhib: -7; CYP2C9 activ: 1.1; CYP2C19 inh: -9; CYP2C19 activ: 1.1

Results for COc1cccc(-n2nc3c(=O)n(Cc4ccccc4Cl)nc(C)c3c2C)c1 ?
Measles CPE: 21

Results for COc1cc2c(cc1OC)C(c1cccs1)N(C(=O)C(C)C)CC2 (configuration not stated) ?
Measles CPE: 20; CYP2C9 inhib: 44; CYP2C9 activ: 0.6; CYP2C19 inh: 63*; CYP2C19 activ: 0.4

How did CCOC(=O)c1c(C)[nH]c(C)c1C(=O)Cn1nnc(-c2ccccc2C)n1 do in these assays?
Measles CPE: 31

How did COC(=O)c1ccc(CSc2nnc(-c3c[nH]c4ccccc34)n2C)o1 do in these assays?
Measles CPE: 5; CYP2C9 inhib: 78*; CYP2C9 activ: 0.2; CYP2C19 inh: 93*; CYP2C19 activ: 0.1

What do the screens show for `COc1ccc(CNC(=O)Nc2ccc(OC)cc2)cc1`?
Measles CPE: 7; CYP2C9 inhib: -9; CYP2C9 activ: 1.1; CYP2C19 inh: 59*; CYP2C19 activ: 0.4

How did CCC(C)C(NC(=O)C1CCC(C)CC1)C(=O)NCc1cccnc1 (configuration not stated) do in these assays?
Measles CPE: 8

Results for COc1cccc(NC(=O)COC(=O)c2c3c(nc4ccccc24)CCC(C)C3)c1 (configuration not stated) ?
Measles CPE: 2; CYP2C9 inhib: 56*; CYP2C9 activ: 0.4; CYP2C19 inh: 45; CYP2C19 activ: 0.6

What do the screens show for `O=C(NC1=NCCS1)C12CC3CC(C1)CC(C(=O)NC1=NCCS1)(C3)C2`?
Measles CPE: 7; CYP2C9 inhib: 6; CYP2C9 activ: 0.9; CYP2C19 inh: 38; CYP2C19 activ: 0.6

How did CCOc1ccc2oc(-c3ccccc3)c(C(=O)N3CCN(CCO)CC3)c2c1 do in these assays?
Measles CPE: 6; CYP2C9 inhib: 82*; CYP2C9 activ: 0.2; CYP2C19 inh: 40; CYP2C19 activ: 0.6

Results for CCCn1nnnc1SCC(=O)NCc1ccc2c(c1)OCO2 ?
Measles CPE: 5; CYP2C9 inhib: 53*; CYP2C9 activ: 0.5; CYP2C19 inh: 66*; CYP2C19 activ: 0.3

How did COc1ccc(C(Cl)=C(c2ccc(OC)cc2)c2ccc(OC)cc2)cc1 do in these assays?
Measles CPE: 2

How did CC(O)(C#CCN1CCOCC1)c1ccccc1 (configuration not stated) do in these assays?
Measles CPE: 5; CYP2C9 inhib: -5; CYP2C9 activ: 1; CYP2C19 inh: 18; CYP2C19 activ: 0.8

How did CN(Cc1ccccc1)C(=O)c1ccc(Cl)c([N+](=O)[O-])c1 do in these assays?
Measles CPE: 13

What do the screens show for `COc1ccccc1-c1nnc(SC/C(O)=C(\C#N)c2nc3ccccc3[nH]2)n1C1CCCCC1`?
Measles CPE: 5

How did Cn1c2ccccc2c2cc(C(=O)OCC(=O)N3CC(=O)Nc4ccccc43)sc21 do in these assays?
Measles CPE: 7; CYP2C9 inhib: -104; CYP2C9 activ: 2*; CYP2C19 inh: 86*; CYP2C19 activ: 0.1

How did CCOC(=O)N1CCN(S(=O)(=O)c2cc(Cl)ccc2Cl)CC1 do in these assays?
Measles CPE: 11

How did C=C(C)CC1N(c2cccc(OC)c2)C(=O)[C@@H]2C(C(=O)O)[C@H]3C=C[C@@]12O3 (some centres not stated) do in these assays?
Measles CPE: 1; CYP2C9 inhib: -19; CYP2C9 activ: 1.2; CYP2C19 inh: 0; CYP2C19 activ: 1

What do the screens show for `CC(C)CCn1c(C(C)O)nc2ccccc21` (configuration not stated)?
Measles CPE: 7; CYP2C9 inhib: 12; CYP2C9 activ: 0.9; CYP2C19 inh: 17; CYP2C19 activ: 0.8

How did CC(=O)Nc1ccc(S(=O)(=O)NNC(=O)CCC(=O)Nc2cc(C)ccc2C)cc1 do in these assays?
Measles CPE: 36

What do the screens show for `Cc1ccc(-c2nnc3ccc(SCC(=O)N4CCc5ccccc54)nn23)cc1`?
Measles CPE: 17; CYP2C9 inhib: 100*; CYP2C9 activ: 0; CYP2C19 inh: 20; CYP2C19 activ: 0.8

Results for O=S(=O)(NC1CC1)c1cccc(S(=O)(=O)N2CCCC2)c1 ?
Measles CPE: 24; CYP2C9 inhib: 5; CYP2C9 activ: 0.9; CYP2C19 inh: 82*; CYP2C19 activ: 0.2

How did CCOC(=O)CSC1=C(C#N)C(c2ccccc2OC)CC(=O)N1 (configuration not stated) do in these assays?
Measles CPE: 17; CYP2C9 inhib: 15; CYP2C9 activ: 0.8; CYP2C19 inh: 64*; CYP2C19 activ: 0.4

What do the screens show for `CCCCOc1ccc(CN(C)c2ncnc(N)n2)cc1`?
Measles CPE: 5

What do the screens show for `CC12COC3(C(=O)Nc4nccs4)CC1CCC32C` (configuration not stated)?
Measles CPE: 7; CYP2C9 inhib: 5; CYP2C9 activ: 1; CYP2C19 inh: 60*; CYP2C19 activ: 0.4

Results for COc1cc(C(=O)Nc2sc(C(=O)N3CCOCC3)c(C)c2C#N)cc(OC)c1OC ?
Measles CPE: 3; CYP2C9 inhib: -30; CYP2C9 activ: 1.3; CYP2C19 inh: -14; CYP2C19 activ: 1.1

How did N#CCCN(Cc1ccccc1)C(=S)NC(=O)c1ccccc1 do in these assays?
Measles CPE: 25; CYP2C9 inhib: 93*; CYP2C9 activ: 0.1; CYP2C19 inh: 34; CYP2C19 activ: 0.7

What do the screens show for `Cc1ccccc1OCc1nc2ccc(S(=O)(=O)N3CCOCC3)cc2[nH]1`?
Measles CPE: 17; CYP2C9 inhib: 27; CYP2C9 activ: 0.7; CYP2C19 inh: -8; CYP2C19 activ: 1.1

What do the screens show for `COc1ccccc1C1N(c2cc(Cl)ccc2OC)C(=O)C2CCCN21` (configuration not stated)?
Measles CPE: 11; CYP2C9 inhib: -59; CYP2C9 activ: 1.6; CYP2C19 inh: 32; CYP2C19 activ: 0.7

Results for CCOC(=O)c1c(C)[nH]c2cc(Br)c(O)cc12 ?
Measles CPE: 8; CYP2C9 inhib: 68*; CYP2C9 activ: 0.3; CYP2C19 inh: 68*; CYP2C19 activ: 0.3
